Screens: PubChem BioAssay, Sanford-Burnham Center for Chemical Genomics
VHR inh color – VHR1 (DUSP3) phosphatase inhibition; hit rate 0.7% among 50,000; AID 1992; P51452; inhibition, % at 20 µM; recombinant VHR phosphatase, colorimetric substrate read-out; in the data active means inhibition above about 60%
Target sequence (P51452 whole entry, looked up): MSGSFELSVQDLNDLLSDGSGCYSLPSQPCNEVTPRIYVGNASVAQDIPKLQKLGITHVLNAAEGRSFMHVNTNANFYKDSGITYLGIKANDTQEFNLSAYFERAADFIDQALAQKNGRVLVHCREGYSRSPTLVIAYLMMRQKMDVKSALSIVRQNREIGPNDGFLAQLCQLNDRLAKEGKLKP
Active calls of the source: *. The full list was thinned out, with hits kept by preference.

CC1=C(C(=O)OC(C)C)C(c2ccccc2F)CC(=O)N1 (stereo not drawn) was read as VHR inh color 118*.
For O=C(/C=C/c1ccco1)NCCCCNC(=O)/C=C/c1ccco1 the results were VHR inh color 26.
For COc1ccc(N2C(=O)/C(=C/c3ccc(I)o3)C(=O)NC2=S)cc1 the results were VHR inh color 92*.
Screening COc1ccc(C2CC(=O)C3=C(C2)Nc2ccccc2NC3c2ccc(SC)cc2)cc1OC (stereo not drawn) returned VHR inh color 43.
CCOc1cc(N2CCOCC2)c(OCC)cc1N was read as VHR inh color 88*.
Screening Cc1cccc(OCC(=O)Nc2ccccc2C(F)(F)F)c1 returned VHR inh color -22.
O=C(/C=C/c1ccc(F)cc1)N1CCN(c2cccc(Cl)c2)CC1 was read as VHR inh color -42.
`Cc1cc2c(cc1C)NC(c1c(F)cccc1F)C1=C(CC(C)(C)CC1=O)N2` (stereo not drawn) gave VHR inh color -9.
COC(=O)c1c(/N=C/N(C)C)ncn1-c1ccccc1OC was read as VHR inh color -17.
COc1ccc(-c2cc(C(=O)NCCc3ccc(OC)c(OC)c3)c3ccccc3n2)c(OC)c1 was read as VHR inh color -41.
For Cc1nc2cc(-c3cccc(F)c3)nn2c(C)c1Cl the results were VHR inh color -12.
`O=S(=O)(NC(=S)c1ccccc1)c1ccc(I)cc1` gave VHR inh color -27.
`CCOc1ccc(C(=O)Nc2ccc(N3CCOCC3)c(Cl)c2)cc1Cl` gave VHR inh color -11.
For CC(=O)Nc1ccccc1NC(=O)/C=C/c1ccccc1 the results were VHR inh color -1.
`CCc1cc(C)cc(OCCOc2ccc(/C=N/n3cnnc3)cc2)c1` gave VHR inh color 46.
`Cc1ccc(C)c(-c2nn(-c3cc(N4CCCC4)ccc3[N+](=O)[O-])c(=O)c3ccccc23)c1` gave VHR inh color -2.
Screening CCOc1cc(C(=O)NCCc2cccc(Cl)c2)cc(OCC)c1OCC returned VHR inh color 0.
`CC1=C(C(=O)OC(C)C)C(c2ccccc2Cl)CC(=O)N1` (stereo not drawn) gave VHR inh color 29.
Screening CCCOC(=O)c1ccc(NC(=O)COc2ccc(OC)cc2)cc1 returned VHR inh color -14.
`CCc1cc(C)cc(OCCOc2cccc(C=C3C(=O)NC(=O)NC3=O)c2)c1` gave VHR inh color 3.
Cc1ccc(N2NC(=O)/C(=C/c3ccc(C)c([N+](=O)[O-])c3)C2=O)cc1Cl was read as VHR inh color -13.
For Cc1ccn2c(-c3csc(Nc4cccc(O)c4)n3)c(C)nc2c1 the results were VHR inh color 67*.
`COc1ccc(CCN=Cc2cccn2-c2sc3c(c2C#N)CCCC3)cc1OC` gave VHR inh color -3.
For CCOc1cc(C(=S)N2CCOCC2)cc(Br)c1OC(=O)c1ccc([N+](=O)[O-])cc1 the results were VHR inh color 5.
Screening Cn1c(=O)c2c([nH]c(=S)n2Cc2ccc(Cl)c(Cl)c2)n(C)c1=O returned VHR inh color 114*.
Screening Cc1ccc(C2=C/C(=C\c3cc([N+](=O)[O-])ccc3Cl)C(=O)O2)cc1 returned VHR inh color 7.
Screening OCc1nc2ccccc2n1Cc1ccccc1F returned VHR inh color 116*.
Screening CC12c3ccccc3C(C)(c3ccccc31)C1C(=O)N(c3cccc(C(=O)O)c3)C(=O)C12 (stereo not drawn) returned VHR inh color -13.
CCC(C)N1C(=O)C(=O)N(C2CCCCC2)C1=O (stereo not drawn) was read as VHR inh color -7.
O=C1CC(c2ccccc2)CC2=C1C(c1c(F)cccc1Cl)Nc1ccccc1N2 (stereo not drawn) was read as VHR inh color 115*.
Screening COc1cccc(NC(=O)CN(c2ccc(C(C)C)cc2)S(=O)(=O)c2ccccc2)c1 returned VHR inh color -11.
Screening Cc1ccccc1NC(=O)CC1CCCCC1 returned VHR inh color 39.
CCOc1cc(/C=N/n2cnnc2)ccc1OS(=O)(=O)c1ccccc1 was read as VHR inh color 10.
Screening Cc1nc(C)c(-c2csc(Nc3ccc(O)cc3)n2)s1 returned VHR inh color 68.
`CN1C(C)(C)CC(OC(=O)c2ccccc2C(=O)OC2CC(C)(C)N(C)C(C)(C)C2)CC1(C)C` gave VHR inh color -34.
